The results in this text go back to PubChem BioAssay (NCI).

Among the test systems are RPMI-8226 leukemia; OVCAR-8 ovarian; OVCAR-5 ovarian; OVCAR-4 ovarian; SK-OV-3 ovarian; IGROV1 ovarian; OVCAR-3 ovarian; HS 578T breast; NCI/ADR-RES ovarian; T-47D breast.
Holding throughout (experiment): NCI-60 one-dose screen, 48 h (100 = growth as untreated, 0 = no growth, -100 = all killed)
Holding throughout (conditions): 10 µM unless noted

SMILES strings stand for the structures. About 83,000 compounds went through this panel and 20% of them were active in at least one assay; those are over-represented in the sample as a whole.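 Each cell line was grown in a 96-well plate and treated with one concentration of compound for 48 hours. Values below 10 were considered active.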 A number with no mark means an inactive call. Activity calls are given as the source filed them.

Regarding `O=C(Nc1ccc2ncnc(Nc3ccc(F)c(Cl)c3)c2c1)c1ccccc1`, the growth in the assay with RPMI-8226 leukemia was 66.9%; in the assay with OVCAR-8 ovarian, 79.1%; in the assay with OVCAR-5 ovarian, 83.9%; with OVCAR-4 ovarian, -39.8% (active); with SK-OV-3 ovarian, 45.1%; in the assay with IGROV1 ovarian, 28.5%. The growth was 32.5% with OVCAR-3 ovarian, 82.8% with HS 578T breast, 65.9% in the assay with NCI/ADR-RES ovarian and 45.3% in the assay with T-47D breast.
On to `COc1cc(/C=C/C(=O)c2ccc(NC(=O)CSc3nnc(-c4cc(OC)c(OC)c(OC)c4)n3-c3ccccc3)cc2)cc(OC)c1OC`, for which the growth with RPMI-8226 leukemia was -13.1% (active); in the assay on OVCAR-8 ovarian it was 10%; in the assay on OVCAR-5 ovarian it was 61.4%; with OVCAR-4 ovarian, 54.8%; in the assay with SK-OV-3 ovarian, 38%; in the assay with IGROV1 ovarian, 7.57% (active). Besides, the growth in the assay on OVCAR-3 ovarian was -17.8% (active); with HS 578T breast, 83.1%; in the assay on NCI/ADR-RES ovarian, 44.3%; with T-47D breast it was 50.3%.
Turning to `COc1ccc(-c2[nH]c3ccccc3c2C=C(C#N)C#N)cc1`, the growth with RPMI-8226 leukemia is -43.8% (active); in the assay on OVCAR-8 ovarian, 19.4%; with OVCAR-5 ovarian it was 26.7%; in the assay on OVCAR-4 ovarian it was 33.2%; in the assay with SK-OV-3 ovarian it was 28.7%; in the assay on IGROV1 ovarian, 12.3%. Also, the growth was -6.19% (active) in the assay with OVCAR-3 ovarian, 16.4% in the assay on HS 578T breast, -12% (active) in the assay on NCI/ADR-RES ovarian and 51.5% with T-47D breast.
`C=C1C(=O)O[C@H]2[C@H]1CC/C(COC(=O)c1cn(C)c3ccccc13)=C\CC[C@@]1(C)O[C@@H]21`: the growth in the assay on RPMI-8226 leukemia is -29.5% (active); in the assay with OVCAR-8 ovarian it was -20.5% (active); with OVCAR-5 ovarian it was -25.5% (active); in the assay on OVCAR-4 ovarian, -33.6% (active); in the assay with SK-OV-3 ovarian, 63%; with IGROV1 ovarian, -47.6% (active). The growth in the assay on OVCAR-3 ovarian was -72.1% (active); in the assay on HS 578T breast, 12.7%; in the assay on NCI/ADR-RES ovarian, 3.25% (active); in the assay with T-47D breast it was -56.3% (active).
Take `O=C1Nc2ccc(Br)cc2/C1=N\N=C/c1cn(Cc2ccccc2)c2ccccc12`: the growth in the assay on RPMI-8226 leukemia is 95.9%; with OVCAR-8 ovarian, 96.1%; in the assay on OVCAR-5 ovarian it was 28.3%; in the assay with OVCAR-4 ovarian, 84.3%; with SK-OV-3 ovarian, 76.2%; with IGROV1 ovarian, 80.7%. The growth with OVCAR-3 ovarian is 109%; in the assay with HS 578T breast, 80.9%; in the assay on NCI/ADR-RES ovarian it was 99.5%; in the assay on T-47D breast, 89.6%.
In the case of `C=C(C)[C@@H]1CCC=C2CC[C@]3(C)[C@H](CC[C@@H]4[C@@]5(C)CCCNC(C)(C)[C@@H]5CC[C@]43C)[C@H]21`, the growth with RPMI-8226 leukemia was -11.9% (active); with OVCAR-8 ovarian, 3.48% (active); in the assay with OVCAR-5 ovarian it was 56.4%; in the assay on OVCAR-4 ovarian, 36.7%; in the assay with SK-OV-3 ovarian, 112%; with IGROV1 ovarian it was 23.5%. In addition, the growth with OVCAR-3 ovarian was 41.2%; in the assay on HS 578T breast, 97.2%; in the assay on NCI/ADR-RES ovarian it was 55.1%; in the assay with T-47D breast, 60.2%.
On to `COc1cc(C(C)c2ccc3c(ccn3C)c2)cc(OC)c1OC` (stereo not given), for which the growth in the assay with RPMI-8226 leukemia was 15.8%; with OVCAR-8 ovarian, 11.5%; with OVCAR-5 ovarian it was 63.1%; in the assay on OVCAR-4 ovarian it was 37.5%; with SK-OV-3 ovarian it was 17.7%; in the assay with IGROV1 ovarian, 18.8%. Further, the growth with OVCAR-3 ovarian was -16.4% (active); in the assay on HS 578T breast, 35.1%; in the assay on NCI/ADR-RES ovarian it was 13%; in the assay on T-47D breast, 57.3%.
For `COc1ccc(/C(=N\O)c2cc(C)c(OC)c(C)c2)cc1O`, the growth was 12.7% with RPMI-8226 leukemia; 15.3% in the assay on OVCAR-8 ovarian; 46.7% in the assay on OVCAR-5 ovarian; 67% in the assay with OVCAR-4 ovarian; 51.2% in the assay with SK-OV-3 ovarian; 30.3% in the assay on IGROV1 ovarian. The growth is 10.1% in the assay with OVCAR-3 ovarian, 33.5% in the assay on HS 578T breast, 28.6% in the assay with NCI/ADR-RES ovarian and 84.9% with T-47D breast.
As to `NC(=O)c1ccc2nc3c(n2c1)C(=O)C(=O)c1ccccc1-3`, the growth in the assay on RPMI-8226 leukemia was -28.1% (active); in the assay with OVCAR-8 ovarian, -61.2% (active); in the assay on OVCAR-5 ovarian, -86.4% (active); in the assay with OVCAR-4 ovarian it was -97.3% (active); in the assay on SK-OV-3 ovarian, -89.2% (active); with IGROV1 ovarian, -48.8% (active). Also, the growth in the assay on OVCAR-3 ovarian was -99.2% (active); with HS 578T breast, -6.37% (active); in the assay on NCI/ADR-RES ovarian, -1.27% (active); in the assay on T-47D breast, -46.2% (active).
As to `CN1CC=C(c2cc(NC(=O)Nc3ccc(Oc4ccnc(NC(=O)C5CC5)c4)c(F)c3)cc(C(F)(F)F)c2)CC1`, the growth is -28% (active) in the assay on RPMI-8226 leukemia; -2.13% (active) with OVCAR-8 ovarian; 7.5% (active) in the assay on OVCAR-5 ovarian; 3.24% (active) in the assay with OVCAR-4 ovarian; 17.1% in the assay on SK-OV-3 ovarian; 2.9% (active) in the assay on IGROV1 ovarian. Moreover, the growth in the assay with OVCAR-3 ovarian was 8.26% (active); in the assay on HS 578T breast it was -17.3% (active); in the assay on NCI/ADR-RES ovarian, 44.7%; in the assay with T-47D breast, -0.194% (active).
As for `NCCN1CCNCC1`, the growth with RPMI-8226 leukemia was 79.2%; in the assay with OVCAR-8 ovarian, 112%; with OVCAR-5 ovarian, 94%; in the assay on OVCAR-4 ovarian, 100%; in the assay with SK-OV-3 ovarian, 101%; in the assay on IGROV1 ovarian, 104%. Besides, the growth is 109% with OVCAR-3 ovarian, 98% with HS 578T breast, 102% with NCI/ADR-RES ovarian and 86.2% in the assay with T-47D breast.
For `C=C1C(=O)O[C@H]2[C@H]1CC/C(COC(=O)CCCCCCCCC(=O)OC/C1=C/CC[C@@]3(C)O[C@H]3[C@H]3OC(=O)C(=C)[C@@H]3CC1)=C\CC[C@@]1(C)O[C@@H]21`, the growth was -6.37% (active) in the assay with RPMI-8226 leukemia; 10.2% with OVCAR-8 ovarian; 28.9% with OVCAR-5 ovarian; 29% with OVCAR-4 ovarian; 86.9% in the assay on SK-OV-3 ovarian; -19.2% (active) in the assay with IGROV1 ovarian. For the same compound, the growth in the assay on OVCAR-3 ovarian is 2.11% (active); in the assay on HS 578T breast it was 10.3%; with NCI/ADR-RES ovarian, 2.99% (active); with T-47D breast, -27.3% (active).
Take `COCCc1n(Cc2ccc3ccccc3c2)c2ccccc2[n+]1Cc1ccc2ccccc2c1`: the growth in the assay on RPMI-8226 leukemia is -52.7% (active); in the assay with OVCAR-8 ovarian, -54.6% (active); in the assay with OVCAR-5 ovarian, -2.95% (active); in the assay with OVCAR-4 ovarian it was -4.37% (active); with SK-OV-3 ovarian it was -14.6% (active); with IGROV1 ovarian it was -63.4% (active). Also, the growth is -72.8% (active) with OVCAR-3 ovarian, -6.4% (active) with HS 578T breast, 84.4% in the assay with NCI/ADR-RES ovarian and -16.7% (active) in the assay with T-47D breast.
Consider `CC1(c2ccccc2Cl)NC(=O)NC1=O` (stereo not given), for which the growth in the assay on RPMI-8226 leukemia is 102%; with OVCAR-8 ovarian it was 102%; in the assay with OVCAR-5 ovarian, 106%; in the assay on OVCAR-4 ovarian, 109%; in the assay on SK-OV-3 ovarian, 97.3%; with IGROV1 ovarian it was 106%. For the same compound, the growth was 106% with OVCAR-3 ovarian, 99.7% in the assay on HS 578T breast, 96.9% with NCI/ADR-RES ovarian and 79.3% in the assay with T-47D breast.
